For some of these results: Entries with a potency or affinity are not part of this list.

Here are results for eleven compounds from ChEMBL document CHEMBL3988442, “University of Dundee, Small-Polar-MMV Screening Library” (2021).

Design in all cases: scale not given: direction of the effect not stated beside the values
The target in assay [1] is Protein translocase subunit SecA (Escherichia coli (strain K12)) (UniProt P10408). Description: Assay to Identify E. coli SecA ATPase Inhibitors. It is filed as functional. The following applies: 30 µM.
Protein translocase subunit SecA (Escherichia coli (strain K12)), sequence (P10408 whole entry): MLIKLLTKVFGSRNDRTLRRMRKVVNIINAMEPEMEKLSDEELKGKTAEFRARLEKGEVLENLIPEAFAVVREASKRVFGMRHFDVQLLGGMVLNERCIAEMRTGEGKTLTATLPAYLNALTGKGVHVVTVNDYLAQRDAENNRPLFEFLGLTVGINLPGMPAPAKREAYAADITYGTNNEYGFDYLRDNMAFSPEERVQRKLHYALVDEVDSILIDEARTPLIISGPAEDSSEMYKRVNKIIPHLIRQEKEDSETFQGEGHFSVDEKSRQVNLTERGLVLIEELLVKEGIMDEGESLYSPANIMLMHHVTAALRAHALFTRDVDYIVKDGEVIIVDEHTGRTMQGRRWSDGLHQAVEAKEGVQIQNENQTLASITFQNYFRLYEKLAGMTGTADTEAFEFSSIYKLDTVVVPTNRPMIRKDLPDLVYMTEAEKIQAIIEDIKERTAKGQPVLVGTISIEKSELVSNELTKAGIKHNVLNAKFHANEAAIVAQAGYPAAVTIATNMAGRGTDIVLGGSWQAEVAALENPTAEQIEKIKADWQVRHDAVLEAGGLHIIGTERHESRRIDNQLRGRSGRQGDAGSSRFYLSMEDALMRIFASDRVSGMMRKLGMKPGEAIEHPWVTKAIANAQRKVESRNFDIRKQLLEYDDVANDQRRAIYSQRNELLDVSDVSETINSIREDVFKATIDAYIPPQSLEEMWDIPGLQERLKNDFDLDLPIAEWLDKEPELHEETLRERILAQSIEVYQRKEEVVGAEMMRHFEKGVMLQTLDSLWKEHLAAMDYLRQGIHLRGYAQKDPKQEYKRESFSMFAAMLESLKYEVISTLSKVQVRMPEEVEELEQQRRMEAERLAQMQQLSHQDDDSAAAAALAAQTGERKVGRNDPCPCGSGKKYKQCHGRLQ
Assay [2] has as its target T1, Ubiquitin-activating enzyme e1, putative (Leishmania donovani (strain BPK282A1)) (UniProt E9BSI1).
T1 sequence (whole entry): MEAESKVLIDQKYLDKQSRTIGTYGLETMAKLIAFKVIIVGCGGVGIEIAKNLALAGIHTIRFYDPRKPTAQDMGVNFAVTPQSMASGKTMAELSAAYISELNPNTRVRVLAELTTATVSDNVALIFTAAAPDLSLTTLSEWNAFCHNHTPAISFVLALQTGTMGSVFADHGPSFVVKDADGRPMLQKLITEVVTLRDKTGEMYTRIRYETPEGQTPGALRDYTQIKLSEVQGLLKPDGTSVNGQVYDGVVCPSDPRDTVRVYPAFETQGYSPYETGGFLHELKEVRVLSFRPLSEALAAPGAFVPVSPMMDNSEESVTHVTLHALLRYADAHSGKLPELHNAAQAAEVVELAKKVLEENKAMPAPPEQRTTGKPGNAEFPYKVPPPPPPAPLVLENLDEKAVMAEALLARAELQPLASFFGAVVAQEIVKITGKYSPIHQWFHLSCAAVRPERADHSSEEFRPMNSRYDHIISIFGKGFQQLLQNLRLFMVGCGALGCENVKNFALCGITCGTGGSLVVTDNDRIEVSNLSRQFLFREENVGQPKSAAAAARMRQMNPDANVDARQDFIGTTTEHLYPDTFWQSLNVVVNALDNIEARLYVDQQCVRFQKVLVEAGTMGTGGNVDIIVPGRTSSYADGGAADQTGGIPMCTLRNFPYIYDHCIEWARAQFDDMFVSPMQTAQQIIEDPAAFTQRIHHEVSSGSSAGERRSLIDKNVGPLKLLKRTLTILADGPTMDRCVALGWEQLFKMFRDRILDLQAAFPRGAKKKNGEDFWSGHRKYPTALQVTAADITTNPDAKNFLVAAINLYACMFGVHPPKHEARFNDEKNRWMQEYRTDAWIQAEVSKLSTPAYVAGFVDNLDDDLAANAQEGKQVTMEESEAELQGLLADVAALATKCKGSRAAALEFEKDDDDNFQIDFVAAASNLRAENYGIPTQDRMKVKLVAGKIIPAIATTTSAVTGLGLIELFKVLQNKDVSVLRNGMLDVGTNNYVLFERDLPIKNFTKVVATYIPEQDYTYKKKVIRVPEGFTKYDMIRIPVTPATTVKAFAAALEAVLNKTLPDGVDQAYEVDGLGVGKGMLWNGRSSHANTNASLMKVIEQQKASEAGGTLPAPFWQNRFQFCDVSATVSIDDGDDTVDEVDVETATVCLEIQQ
Description: Leishmania donovani Ubiquitin Activating Enzyme (LdE1). The conditions noted are these: 30 µM. It is filed as functional.

Assay [3] has as its target AMP-activated protein kinase, AMPK (Homo sapiens) (UniProt P54646+O43741+P54619+Q9UGJ0+Q9Y478+Q13131+Q9UGI9). In words: AMP-dependent Kinase enzyme assay. An in vitro enzyme assay that detects ADP turnover that is directly proportional to AMPK activity. This uses naive AMPK that is activated during the assay with MK-8722. The format is functional. The following applies: 30 µM.

The target in assay [4] is Sialic acid-binding Ig-like lectin 9 (Homo sapiens) (UniProt Q9Y336). Description: Hs-Siglec9 ALPHAscreen SOP 20170721. The conditions noted are these: 10 µM.
Sialic acid-binding Ig-like lectin 9 (Homo sapiens), sequence (Q9Y336 whole entry): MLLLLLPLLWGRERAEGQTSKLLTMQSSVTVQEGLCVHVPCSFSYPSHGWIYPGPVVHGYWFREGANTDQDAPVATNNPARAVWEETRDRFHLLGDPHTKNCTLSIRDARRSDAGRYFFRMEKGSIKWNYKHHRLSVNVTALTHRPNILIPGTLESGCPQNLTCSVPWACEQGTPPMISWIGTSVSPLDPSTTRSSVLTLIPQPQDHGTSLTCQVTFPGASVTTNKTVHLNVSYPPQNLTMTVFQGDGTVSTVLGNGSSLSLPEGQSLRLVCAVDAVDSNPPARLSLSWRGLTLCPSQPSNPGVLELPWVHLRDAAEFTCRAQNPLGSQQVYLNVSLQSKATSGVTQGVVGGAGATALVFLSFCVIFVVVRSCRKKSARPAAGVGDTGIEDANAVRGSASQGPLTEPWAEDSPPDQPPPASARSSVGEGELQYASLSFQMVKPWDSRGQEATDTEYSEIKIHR
A further assay relates to Trypanosoma cruzi. In words: Trypanosoma cruzi phosphomannomutase and mannose-1-phosphate guanylyltransferase assay. The format is functional. The conditions noted are these: 10 µM.
The target in assay [5] is T2, Arginase-2, mitochondrial (Homo sapiens) (UniProt P78540).
T2 sequence (whole entry): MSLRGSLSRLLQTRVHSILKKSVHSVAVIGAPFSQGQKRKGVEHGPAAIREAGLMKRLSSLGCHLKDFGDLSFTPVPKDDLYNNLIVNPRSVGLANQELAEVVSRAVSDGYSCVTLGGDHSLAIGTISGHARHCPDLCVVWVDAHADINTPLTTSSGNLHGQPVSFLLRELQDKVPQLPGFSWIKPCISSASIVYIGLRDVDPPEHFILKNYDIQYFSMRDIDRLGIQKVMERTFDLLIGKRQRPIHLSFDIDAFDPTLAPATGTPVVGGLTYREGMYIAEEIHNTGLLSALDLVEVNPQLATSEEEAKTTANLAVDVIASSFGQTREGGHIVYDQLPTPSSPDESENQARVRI
Description: in vitro enzyme assay to detect the production of urea directly proportional to the activity of Arginase II. Also: in the data most compounds retested in dose-response had high values. The format is functional. The conditions noted are these: 33.3 µM.

The target in assay [6] is T3, Proteasome subunit beta (Trypanosoma cruzi) (UniProt O96673).
T3 sequence (whole entry): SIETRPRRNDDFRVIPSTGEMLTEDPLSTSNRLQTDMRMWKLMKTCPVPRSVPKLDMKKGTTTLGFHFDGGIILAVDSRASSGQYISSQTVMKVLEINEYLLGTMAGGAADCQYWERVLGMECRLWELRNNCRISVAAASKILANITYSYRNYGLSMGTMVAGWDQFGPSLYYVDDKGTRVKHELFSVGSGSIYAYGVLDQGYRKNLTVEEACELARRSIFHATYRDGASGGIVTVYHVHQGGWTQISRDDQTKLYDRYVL
Description: Trypanosoma cruzi proteasome chymotrypsin-like activity (TcProtChymo) assay. Also: in the data most compounds retested in dose-response had high values. It is filed as functional. The following applies: 9.37 µM.

The next assay is filed under the species Homo sapiens. In words: To identify inhibition of the IFN signalling (Jak-Stat) pathway via expression of an eGFP reporter gene under the control of an IFN-stimulated response element (ISRE) containing MxA promoter. It is filed as functional. The following applies: 30 µM. In general terms: In a reporter assay the amount or activity of a reporter protein is the signal.

In assay [7] the target is T4, Tyrosyl-tRNA synthetase, putative (Trypanosoma cruzi (strain CL Brener)) (UniProt Q4DSP6).
T4 sequence (whole entry): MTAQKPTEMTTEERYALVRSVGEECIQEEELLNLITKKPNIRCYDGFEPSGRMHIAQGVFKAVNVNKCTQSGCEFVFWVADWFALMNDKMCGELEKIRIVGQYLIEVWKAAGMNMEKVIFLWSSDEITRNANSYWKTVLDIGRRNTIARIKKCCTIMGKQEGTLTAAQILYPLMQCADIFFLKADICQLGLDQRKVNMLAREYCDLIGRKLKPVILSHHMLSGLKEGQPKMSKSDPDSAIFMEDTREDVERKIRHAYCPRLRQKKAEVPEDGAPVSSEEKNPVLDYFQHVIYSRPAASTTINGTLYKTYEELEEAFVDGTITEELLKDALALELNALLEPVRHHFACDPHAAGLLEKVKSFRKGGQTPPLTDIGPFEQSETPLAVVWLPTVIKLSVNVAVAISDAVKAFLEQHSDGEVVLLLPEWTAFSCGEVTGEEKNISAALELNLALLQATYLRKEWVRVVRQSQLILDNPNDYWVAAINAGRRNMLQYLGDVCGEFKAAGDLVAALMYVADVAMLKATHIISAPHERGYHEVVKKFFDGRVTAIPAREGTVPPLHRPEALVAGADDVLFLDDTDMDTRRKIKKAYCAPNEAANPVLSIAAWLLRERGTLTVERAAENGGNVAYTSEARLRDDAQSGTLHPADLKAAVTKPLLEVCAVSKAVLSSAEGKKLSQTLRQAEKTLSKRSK
In words: Trypanosoma cruzi tyrosyl tRNA synthetase (TcYRS) _High Tyrosine SOP. Also: in the data most compounds retested in dose-response had high values. It is filed as functional. The conditions noted are these: 30 µM.

The target in assay [8] is T4, Tyrosyl-tRNA synthetase, putative (Trypanosoma cruzi (strain CL Brener)). Description: Trypanosoma cruzi tyrosyl tRNA synthetase (TcYRS) SOP. It is filed as functional. The following applies: 30 µM.
In assay [9] the target is Chromo domain-containing protein 1 (Saccharomyces cerevisiae (strain ATCC 204508 / S288c) (Baker's yeast)) (UniProt P32657). In words: ScCHD-1 Enzyme Inhibition Assay. Also: in the data most compounds retested in dose-response had high values. It is filed as functional. The following applies: 30 µM.
Chromo domain-containing protein 1 (Saccharomyces cerevisiae (strain ATCC 204508 / S288c) (Baker's yeast)), sequence (P32657 whole entry, the tested form may be a part): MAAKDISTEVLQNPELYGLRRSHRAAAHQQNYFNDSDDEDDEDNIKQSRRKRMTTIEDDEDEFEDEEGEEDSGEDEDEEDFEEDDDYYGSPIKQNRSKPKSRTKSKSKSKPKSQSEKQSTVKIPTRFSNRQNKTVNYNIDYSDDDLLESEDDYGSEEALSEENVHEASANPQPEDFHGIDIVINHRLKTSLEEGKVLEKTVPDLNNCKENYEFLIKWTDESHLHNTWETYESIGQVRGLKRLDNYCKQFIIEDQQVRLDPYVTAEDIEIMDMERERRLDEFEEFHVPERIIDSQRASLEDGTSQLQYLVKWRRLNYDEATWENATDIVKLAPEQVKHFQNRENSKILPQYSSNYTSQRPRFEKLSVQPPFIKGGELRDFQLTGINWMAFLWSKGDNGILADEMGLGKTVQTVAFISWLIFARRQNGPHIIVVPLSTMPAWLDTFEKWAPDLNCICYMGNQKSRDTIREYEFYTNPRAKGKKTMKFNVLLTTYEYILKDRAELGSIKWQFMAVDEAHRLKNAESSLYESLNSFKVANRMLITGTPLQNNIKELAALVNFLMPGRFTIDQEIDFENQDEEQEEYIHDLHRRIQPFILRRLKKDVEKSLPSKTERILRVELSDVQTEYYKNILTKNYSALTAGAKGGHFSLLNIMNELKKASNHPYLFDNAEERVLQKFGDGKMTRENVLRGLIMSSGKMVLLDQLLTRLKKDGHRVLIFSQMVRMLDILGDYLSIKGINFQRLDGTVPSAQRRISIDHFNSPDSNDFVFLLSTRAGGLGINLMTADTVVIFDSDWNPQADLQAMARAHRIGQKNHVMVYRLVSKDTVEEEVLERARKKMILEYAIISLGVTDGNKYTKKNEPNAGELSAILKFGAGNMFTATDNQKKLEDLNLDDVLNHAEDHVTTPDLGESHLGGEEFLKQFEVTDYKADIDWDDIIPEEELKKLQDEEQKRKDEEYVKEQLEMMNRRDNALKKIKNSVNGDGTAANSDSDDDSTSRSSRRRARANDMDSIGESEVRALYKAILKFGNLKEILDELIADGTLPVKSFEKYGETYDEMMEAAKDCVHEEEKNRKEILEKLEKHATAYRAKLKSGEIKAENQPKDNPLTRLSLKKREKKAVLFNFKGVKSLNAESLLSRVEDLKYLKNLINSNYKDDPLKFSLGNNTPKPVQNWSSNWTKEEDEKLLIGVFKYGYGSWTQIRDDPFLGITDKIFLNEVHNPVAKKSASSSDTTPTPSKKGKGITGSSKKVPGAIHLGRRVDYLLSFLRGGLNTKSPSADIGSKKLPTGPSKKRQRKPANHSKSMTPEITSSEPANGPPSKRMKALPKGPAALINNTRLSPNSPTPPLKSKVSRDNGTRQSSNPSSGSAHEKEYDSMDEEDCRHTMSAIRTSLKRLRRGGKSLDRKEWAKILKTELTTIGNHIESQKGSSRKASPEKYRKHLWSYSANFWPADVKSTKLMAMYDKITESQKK

`c1cc(CNCC2OCCc3cn(CC4CCOCC4)nc32)ccn1` (stereo unspecified): the Percent Effect in assay [1] was -0.867%; in [2], -37.8%; in assay [3] it was 1.52%; in assay [4], -8.34%; in the assay with Trypanosoma cruzi, 1.86%; in assay [5], 4.78%. Moreover, the Percent Effect in [6] was 29%; in the assay listed under Homo sapiens it was 18.1%; in assay [7], 6.49%; in assay [8] it was 17.9%; in assay [9], 1.56%.

With `O=C(CCCc1nnc(-c2ccccc2)o1)N1CCN(CCO)CC1`, the Percent Effect in assay [1] was 0.944%; in [2], 5.06%; in assay [3], -13.1%; in assay [4], 8.28%; in the assay on Trypanosoma cruzi, -2.36%; in [5] it was 5.7%. Moreover, the Percent Effect in assay [6] was 12.2%; in the assay listed under Homo sapiens, 0.191%; in [7], 2.46%; in assay [8], 8.86%; in assay [9] it was -6.47%.

Regarding `CC(C)(C)n1cc(C(=O)N2CCN(Cc3ccsc3)CC2)cn1`, the Percent Effect in assay [1] is -3.19%; in [2], 10.5%; in assay [3] it was 2.2%; in [4] it was 9.1%; with Trypanosoma cruzi it was 7.71%; in assay [5] it was -3.06%. For the same compound, the Percent Effect in assay [6] is 3.51%; in the assay filed under Homo sapiens it was -5.26%; in [7] it was 6.37%; in assay [8] it was 17.1%; in assay [9], -11%.

Regarding `CCS(=O)(=O)N1CCc2ccc(NC(=O)Nc3cccc(SC)c3)cc21`, the Percent Effect in assay [1] was -1.43%; in assay [2] it was -20.8%; in assay [3], 1.15%; in [4], 1.13%; with Trypanosoma cruzi, 0.69%; in [5] it was -3.23%. The Percent Effect in assay [6] was 17.6%; in the assay listed under Homo sapiens, 77.5%; in assay [7], -48.7%; in assay [8], -73.1%; in assay [9] it was -5.8%.

With `Cc1cc(C2CCCN(CCCS(=O)(=O)c3ccccc3)C2)n[nH]1` (stereo unspecified), the Percent Effect in assay [1] was -0.801%; in assay [2] it was 15.2%; in [3] it was -4.79%; in [4], -8.5%; in the assay with Trypanosoma cruzi, -3.87%; in [5], 6.46%. Also, the Percent Effect in assay [6] was 4.34%; in the assay filed under Homo sapiens, 18.4%; in [7] it was 4.43%; in [8], 11.4%; in assay [9] it was -5.44%.

As for `CCNc1cc2c(nn1)CCN(C(=O)c1cccc3c1OCCO3)C2`, the Percent Effect in assay [1] was -5.14%; in [2] it was 7.79%; in assay [3], -15.3%; in [4], 14.1%; in the assay on Trypanosoma cruzi it was 5.99%; in [5], -6.76%. In addition, the Percent Effect in [6] is 15.4%; in the assay listed under Homo sapiens it was 1.1%; in [7], 5.83%; in assay [8] it was 14.6%; in [9] it was -10.8%.

Take `CN(C)C(=O)COC[C@]12COC[C@H]1CN(Cc1ccoc1)C2`: the Percent Effect in assay [1] was -2.44%; in [2] it was 2.7%; in [3] it was -3.89%; in assay [4], 10.2%; in the assay on Trypanosoma cruzi, 5.77%; in assay [5], 7.69%. Moreover, the Percent Effect in [6] is 2.49%; in the assay filed under Homo sapiens it was 5.51%; in assay [7], 4.3%; in assay [8], 1.24%; in [9] it was -5.77%.

As for `Cc1csc2c(=O)n3c(nc12)CCN(C(=O)c1cccnc1)CC3`, the Percent Effect in assay [1] was -2.51%; in [2], 9.46%; in [3], 13.3%; in assay [4] it was -1.07%; with Trypanosoma cruzi it was 4.94%; in assay [5], -1.16%. The Percent Effect in assay [6] is 8.27%; in the assay listed under Homo sapiens, 4.21%; in assay [7], 4.3%; in assay [8], 6.49%; in assay [9], -13%.

For `CC(C)(C)OC(=O)NC(C)(C)c1noc(CN2CCCCC2)n1`, the Percent Effect was -5.9% in assay [1]; 8% in assay [2]; -1.12% in [3]; -1.61% in [4]; -3.02% in the assay on Trypanosoma cruzi; 1.04% in assay [5]. Also, the Percent Effect is 9.07% in assay [6]; 13.4% in the assay listed under Homo sapiens; 2.73% in [7]; 8.64% in assay [8]; -7.41% in assay [9].

With `Cc1cc(CN2CC[C@H]3C[C@H](C(=O)N4CCC(C)CC4)O[C@H]3C2)no1`, the Percent Effect in assay [1] was -3.17%; in assay [2], 10.8%; in assay [3] it was 0.505%; in assay [4] it was -2.16%; in the assay with Trypanosoma cruzi, -1.07%; in assay [5], 2.87%. In addition, the Percent Effect in [6] was 22.5%; in the assay listed under Homo sapiens, -12.1%; in assay [7], 0%; in assay [8] it was 12.8%; in [9] it was -2.88%.

For the compound `Cc1n[nH]c(C2CN(CC(=O)NCc3ccco3)CCO2)n1` (stereo unspecified), the Percent Effect is -7.98% in assay [1]; 0% in assay [2]; 3.1% in assay [3]; -5.39% in [4]; -5.36% in the assay with Trypanosoma cruzi; -2.6% in [5]. Also, the Percent Effect in [6] is 6.8%; in the assay listed under Homo sapiens, 24.6%; in assay [7], -1.64%; in assay [8], -3.7%; in [9], -2.33%.
